# High-throughput results (PubChem BioAssay)
# Only some compounds are listed: those with a hit (about 7.4% of all), similar ones and a draw of the others.
# FLuc counter = qHTS profiling assay for firefly luciferase inhibitor/activator using purifed enzyme and Km concentrations of substrates (counterscreen for miR-21 project); Potency, µM (titrated, usually from 57.5 µM), for inactives: top-dose activity change, negative = inhibition, most hits filed as inhibitors; purified FLuc, Km substrates, luminescence inhibition; 360,000 tested, 6.9% active;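 also: plate controls were vehicle for no effect and reference inhibitor for full effect; nearly all actives have a fitted effect of over 55% in size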
# Target sequence (P08659 whole entry, looked up): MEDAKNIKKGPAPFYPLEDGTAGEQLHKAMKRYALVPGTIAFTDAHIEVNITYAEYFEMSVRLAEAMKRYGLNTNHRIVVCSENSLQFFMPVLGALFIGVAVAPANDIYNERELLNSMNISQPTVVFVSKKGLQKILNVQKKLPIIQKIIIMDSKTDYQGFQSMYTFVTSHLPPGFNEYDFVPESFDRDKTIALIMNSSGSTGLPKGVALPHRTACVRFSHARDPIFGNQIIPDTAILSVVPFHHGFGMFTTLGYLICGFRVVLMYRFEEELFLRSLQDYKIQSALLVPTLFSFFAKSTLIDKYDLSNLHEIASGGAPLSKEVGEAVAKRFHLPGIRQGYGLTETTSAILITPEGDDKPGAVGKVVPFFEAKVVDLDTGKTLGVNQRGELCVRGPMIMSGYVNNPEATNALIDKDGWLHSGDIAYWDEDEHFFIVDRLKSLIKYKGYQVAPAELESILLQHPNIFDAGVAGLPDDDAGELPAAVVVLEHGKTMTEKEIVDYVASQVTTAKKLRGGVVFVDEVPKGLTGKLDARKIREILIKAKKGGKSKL
#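 Purified P. pyralis luciferase (10nM final) with 10uM D-luciferin and 10uM ATP (Km levels) in 50mM Tris acetate pH 7.5, 10mM Mg acetate, 0.01% Tween-20, 0.05% BSA; qHTS 6-point titration, ~60 µM downward; luminescence read.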
# ELG1 genotox = qHTS screen for small molecules that induce genotoxicity in human embryonic kidney (HEK293T) cells expressing luciferase-tagged ELG1 | Potency, µM (highest dose often 46 µM), for the others: at the highest dose activity change, positive = activation, hits mostly activators | AID 504466, 2011 | 330,000 tested, 1.3% active | HEK293T ELG1-luciferase reporter, luminescence, 16 h; also: % of control where 0% means no effect; nearly all actives have a fitted effect of over 60% in size
#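 Genotoxicity was scored as increased ELG1-luciferase reporter signal, measured by ONE-Glo luminescence (30 min, room temperature). Compound or vehicle exposure of the HEK293T reporter cells lasted 16 hr at 37°C.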
# Rab9 promoter act = qHTS Assay for Rab9 Promoter Activators. Potency, µM (series often up to 9.22 µM), inactives show top-dose activation, negative = inhibition, usual class: activators. 320,000 tested, 2.8% active. Huh7 Rab9 promoter-luciferase reporter, luminescence, 24 h; also: % of control where 0% means no effect; nearly all actives have a fitted effect of over 60% in size
#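 Quantitative HTS format; Huh7 Rab9-luciferase reporter cells (1500/well) receive compound 2 h post-plating, incubate 24 h at 37 °C, then get luciferase reagent for 10 min before luminescence reading.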
# p53 reactivator = qHTS assay for re-activators of p53 using a Luc reporter. H1299 p53-A138V BP100-luciferase reporter, luminescence, 24 h. Potency, µM (top dose mostly 92.2 µM), for inactives: top-dose activity change, positive = activation, hits mostly activators. AID 504706, 2011. 320,000 tested, 0.063% active; also: % of control where 0% means no effect; nearly all actives have a fitted effect of over 45% in size
#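 p53-null H1299 cells stably carrying temperature-sensitive p53-A138V and a BP100-luciferase reporter were pinned with compounds (4-point, 1:5 series) and held 24 hrs at 37 deg C. Luminescence was read 10 min after detection reagent.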
# SMN2 splice enh = qHTS Assay for Enhancers of SMN2 Splice Variant Expression | HEK293 SMN2-luciferase splicing reporter, luminescence, 30-36 h | Potency, µM (top dose mostly 46.1 µM), inactives show top-dose activity change, positive = activation, usual class: activators | 210,000 tested, 2.8% active; also: % of control where 0% means no effect; nearly all actives have a fitted effect of over 55% in size
#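 qHTS luciferase splicing reporter: luminescence rises when SMN2 exon 7 is included in transfected HEK293 cells. Compound exposure lasted 30-36 h at 37C, with 4.5 mM final sodium butyrate as control, followed by a ONE-Glo read.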
# NPC1 promoter act = qHTS Assay for NPC1 Promoter Activators; Huh7 NPC1 promoter luciferase reporter, 24 h; Potency, µM (series often up to 9.22 µM), inactives show top-dose activation, most hits filed as activators; 320,000 tested, 2.4% active; also: % of control where 0% means no effect; nearly all actives have a fitted effect of over 60% in size
#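 Luminescence read-out of NPC1 promoter-driven luciferase in stably transfected Huh7 cells; compounds delivered in DMSO and left 24 h at 37C, 5% CO2, qHTS titration format.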
# Numbers without * were called inactive; ? = inconclusive; . = not tested or not shown; [ ] = another dose, or the depositor's remark. Calls follow the shape of the dose curve; as a rule, active = well fitted curve in the direction sought with a large enough effect; inconclusive = small, poorly fitted or top-dose-only effect, or another doubt; inactive = no such curve, though single readings can be large; an effect the other way counts as inactive or inconclusive. Potency is read from the fitted curve at half-maximal effect.
SMILES,FLuc counter,ELG1 genotox,Rab9 promoter act,p53 reactivator,SMN2 splice enh,NPC1 promoter act
C(=N\Nc1nc2ccccc2[nH]1)/c1ccccc1,11µM*,?,?,-1%,13µM*,?
Cc1cccc(S(=O)(=O)c2cn(Cc3ccc(F)cc3)c3cc(N4CCOCC4)c(F)cc3c2=O)c1,-1%,.,.,.,.,.
CSCCC(=O)N1CCCC(CNC(=O)c2ccc(-c3ccccc3)cc2)C1 (centres undefined),12µM*,-2%,0%,-4%,-14%,-2%
Cc1ccc(OCC(=O)OCC(=O)Nc2ccc3c(c2)OCO3)cc1C,.,2%,.,-1%,.,.
O=C(COC(=O)c1cnccn1)c1ccccc1,?,-2%,-5%,1%,-16%,1%
Cc1ccn2c(=O)nc(SCC(=O)NCc3ccccc3)nc2c1,-3%,0%,-4%,-6%,.,1%
C/C(=N/NC(=O)c1cnccn1)c1cccs1,15µM*,?,?,?,8.9µM*,2µM*
O=C(c1cccc(F)c1)N1CCC2(CCCN(Cc3cc(C(F)(F)F)cc(C(F)(F)F)c3)C2)CC1,.,.,.,.,0%,.
COc1ccc(-c2cn3cccnc3n2)cc1NC(=O)C(C)Oc1ccccc1 (centres undefined),27µM*,-4%,-8%,1%,.,-1%
Cc1cc(C)nc(Nc2nc(=O)c3ccccc3s2)n1,17µM*,18µM*,?,?,?,?
CN1C2CCC1/C(=C\c1ccccc1)C(=O)/C2=C\c1ccccc1,0%,-17%,8%,11%,-97%,-1%
CCOc1ccc2nc(N3CCC(C(=O)Nc4nnc(CC)s4)CC3)sc2c1,?,12µM*,4µM*,1%,2.2µM*,1.1µM*
O=C(/C=C/c1ccco1)NC(=S)Nc1ccccc1N1CCCC1,3%,-7%,14%,0%,-19%,5%
O=C(CCN1C(=O)/C(=C/C=C/c2ccccc2)SC1=S)Nc1ccccn1,24µM*,17%,5%,-4%,.,0%
CCCCn1cnc2cc(NC(=O)c3cc(OC)c(OC)c(OC)c3)ccc21,-18%,.,.,.,-2%,.
COc1ccc(/C=N\NC(=O)C2=NNC(=O)C2C)cc1 (centres undefined),6µM*,?,?,7%,7%,?
CCOC(=O)C1(Cc2cccc(Cl)c2)CCCN(C(=O)c2cc(C(C)C)nn2C)C1 (centres undefined),-7%,-8%,16%,-17%,.,4%
Cc1cc(NC(=O)CSc2nc(=O)n(CCCN(C)C)c3c2CCCC3)no1,3%,2%,-6%,1%,.,2%
Cc1cccc(C)c1NC(=O)CCSc1nc(-c2ccc3c(c2)OCO3)cc(C(F)(F)F)n1,1%,.,.,.,-9%,.
COc1ccc(N2CC(NC(=O)/C=C\c3ccccc3)CC2=O)cc1OC (centres undefined),1%,.,.,.,.,.
COc1ccc(-n2nc(C(=O)NCC(=O)N3CCCCCC3)c3ccccc3c2=O)cc1,5.4µM*,-4%,7%,?,.,-14%
COc1ccc(-c2nc(-c3ccc(Br)o3)no2)cc1OC,?,21µM*,3.2µM*,2%,14µM*,?
Clc1nssc1=Nc1ccc(Br)cc1,24µM*,-6%,-2%,10%,-12%,4%
COc1ccccc1NC(=O)Nc1ccc(C(N)=O)cc1,?,14%,?,-3%,?,18%
Cn1cccc1-c1cc(C(=O)N/N=C/c2ccccc2Cl)[nH]n1,19µM*,?,?,?,.,?
SMILES,FLuc counter,ELG1 genotox,Rab9 promoter act,p53 reactivator,SMN2 splice enh,NPC1 promoter act
O=C(O)CCCCCNC(=O)Nc1ccc2c(c1)OCCO2,9.5µM*,5%,-33%,4%,.,-1%
Cn1c(=NC(=O)C(C)(C)C)sc2cccc(F)c21,?,9%,1%,9%,.,-6%
COc1ccccc1CN1CC2(CCN(C(=O)c3cnccn3)CC2)C1,.,.,.,.,2%,.
O=C(COC(=O)c1ccc(S(=O)(=O)C(F)F)cc1)NC(=O)NC1CCCCC1,0%,3%,-5%,-3%,.,0%
CCCCCc1ccc(-c2ccc(/C=C/C(N)=O)cc2)nc1,4.8µM*,16%,?,4%,-1%,?
Cc1ccc(/C=N/NC(=O)c2n[nH]c3c2CCCC3)cc1,2.4µM*,6.5µM*,-6%,?,.,?
Cc1ccc(C)c(N2CCN(Cc3csc(C)c3)CC2)c1,-6%,.,.,.,.,.
CC(C)CC(=O)Nc1ccc(-c2nc3ccccc3c(=O)[nH]2)cc1,2.4µM*,6.5µM*,0.89µM*,?,3.2µM*,1.1µM*
Cc1ccc(-c2cc(C(=O)N/N=C/C=C/c3ccccc3)n[nH]2)s1,9.5µM*,-2%,-2%,12%,-30%,-3%
CC1CCN(C(=O)Cn2nnc(-c3ccccc3)n2)CC1,-17%,?,?,23%,.,24%
CCOc1c(OC(C)=O)ccc(/C=C/c2ccc3cccc(OC(C)=O)c3n2)c1[N+](=O)[O-],?,-3%,?,?,24%,?
CC(C)Sc1nc(N)c2c3c(sc2n1)CN(C)CC3,24µM*,?,?,22%,11µM*,?
CCn1c(SCC(=O)Nc2nccs2)nnc1-c1ccccn1,2%,1%,6%,24%,.,-3%
Cc1ccc2c(c1)sc(=NC(=O)c1cccs1)n2C,0.15µM*,0.52µM*,3.5µM*,?,16%,3.5µM*
Clc1ccc(-n2nnc(-c3nccs3)n2)cc1Cl,1.9µM*,5.2µM*,0.89µM*,8%,.,1.6µM*
CC(=O)c1c(C)oc2c1cc(NS(=O)(=O)c1ccc(Cl)c(C)c1)c1ccccc12,?,.,.,.,-15%,.
COC(=O)C1(C)NC(c2ccc(O)cc2)C2C(=O)N(c3ccc(C)cc3)C(=O)C21 (centres undefined),-1%,-1%,0%,.,.,-1%
COc1ccc(-c2noc(-c3ccc(NC(C)c4ccccc4)c([N+](=O)[O-])c3)n2)cc1OC (centres undefined),11µM*,.,.,.,.,.
CCOC(=O)CNC(=O)c1ccccc1,1%,0%,8%,10%,-6%,-2%
Cc1ccc(C(=O)Nc2ccc(S(=O)(=O)N3CCOCC3)cc2)cc1C,0%,0%,0%,-4%,.,-8%
